Results from PubChem BioAssay AID686978 (National Center for Advancing Translational Sciences (NCATS), 2013).
The campaign covered roughly 420,000 compounds. About 64,000 (15%) were called active. About 27% were inconclusive and are not listed. The call rests on the fitted dose curve; in most records, active means well fitted inhibition curve with a large enough effect; inconclusive means small, poorly fitted or top-dose-only effect; inactive means flat fitted curve, though single readings scatter. A selection follows. A call without a number means that no potency is given here.

Assay: qHTS for Inhibitors of human tyrosyl-DNA phosphodiesterase 1 (TDP1): qHTS in cells in absence of CPT; further: nearly all actives have a fitted effect of over 55% in size
Conditions: DT40 Tdp1-/- hTDP1 cells, no CPT, ATP luminescence, 48 h; activity change, negative = growth inhibition: at 46.2 µM (top of the series)
How it was run: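 Readout: luminescence from CellTiter-Glo after 30 min in the dark at RT. Cells: DT40 Tdp1-/- with stable hTDP1, 400/well. Exposure: compounds alone, ≥48 hr, 37 °C.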
Potency means the concentration at half of the fitted maximal effect.

Compound	Potency
COc1ccc(/C=N/N(C)C2=NS(=O)(=O)c3ccccc32)cc1OC	inactive
COc1cc(C(=O)NC(=S)NCc2ccco2)cc(OC)c1OC	20.6 µM (active)
O=C(Nc1nncs1)c1cccc(S(=O)(=O)N2CCCCC2)c1	inactive
Cc1cccc(N2CCN(C(=O)c3cccc(S(=O)(=O)N4CCc5ccccc5C4)c3)CC2C)c1 (stereo not given)	7.31 µM (active)
CCCn1c(=S)[nH]c2ccc(C(F)(F)F)cc21	inactive
CC(=O)Oc1ccc(-c2nc3c(C)cccc3c(=O)o2)cc1	inactive
Cc1ccnc2nc(C(=O)Nc3nnc(-c4ccccc4)o3)nn12	inactive
CCOC(=O)c1ccc(NC(=O)C2CC(=O)N(c3ccc4c(c3)OCCO4)C2)cc1 (stereo not given)	inactive
CCOC(=O)c1cc(OC(=O)c2ccccc2Cl)n(-c2ccccc2)n1	inactive
Cc1cccc(OCC(=O)Nc2ccc(NC(=O)c3ccco3)c(C)c2)c1	16.4 µM (active)
Cc1ccccc1NC(=O)c1ccccc1NS(=O)(=O)c1cccc2cccnc12	inactive
CC1(C)S[C@@H]2[C@H](NC(=O)COc3ccccc3)C(=O)N2C1C(=O)OCc1ccccc1 (stereo not given in full)	inactive
OC[C@H]1O[C@@H](c2nc(-c3nc(-c4ccc(F)cc4)no3)cs2)[C@H](O)[C@@H](O)[C@H]1O	inactive
COc1ccc(C(=O)COC(=O)CN2C(=O)C3CC=CCC3C2=O)c(OC)c1 (stereo not given)	inactive
CCc1cccc(CC)c1NC(=O)Cn1c(=O)c(-c2cc(C)ccc2NC(C)=O)nc2ccccc21	inactive
Cc1nn(-c2ccccc2)nc1C(=O)OCC(=O)N1CCCCC1C (stereo not given)	inactive
Cc1c(C(=O)N(Cc2ccccc2)Cc2cccnc2)cnn1-c1ccc(F)cc1	inactive
COc1ccc(C(=O)NN2C(=O)C3C(c4ccccc4)C=CC(c4ccccc4)C3C2=O)cc1 (stereo not given)	inactive
CN(CCO)Cc1csc2ccc(Br)cc12	inactive
c1ccc2nc(C3=NCCN3)cnc2c1	inactive
COCCCNC(=O)c1ccc(CNS(=O)(=O)c2ccc(NC(C)=O)cc2)cc1	inactive
CC(C)N(C(=O)COC(=O)c1ccccc1C(=O)N1CCN(c2ccc(F)cc2)CC1)C(C)C	inactive

Compound	Potency
COc1ccc2[nH]c(=O)c(CNc3ccc(C)c(C)c3)cc2c1	8.2 µM (active)
Cc1ccc(C)c(CN2C(=O)c3ccccc3S(=O)c3ccc(C(=O)N4CCOCC4)cc32)c1 (stereo not given)	inactive
CC1CCCN(S(=O)(=O)c2ccc(-c3ccc(=O)[nH]n3)o2)C1 (stereo not given)	inactive
COC(=O)C1(S(=O)(=O)C2(C(=O)OC)CCCC2)CCCC1	inactive
O=C(Nc1ccncc1)c1cc2ccccc2o1	8.2 µM (active)
CC1(C(=O)NS(=O)(=O)c2cccc(OC(F)F)c2)CCN1C(=O)COc1ccc(Cl)cc1 (stereo not given)	inactive
Cc1cccc2cc(CN(Cc3nnnn3Cc3ccccc3)C3CCCC3)c(=O)[nH]c12	12.6 µM (active)
CC(C)NC(=O)N1CCC2(CC1)CCN(C(=O)c1cccn1C)CC2	inactive
COc1cccc(NC(=O)C2CCCN2C(=O)OCc2ccccc2)c1 (stereo not given)	inactive
Cc1n[nH]c(=O)c2c1nnn2Cc1ccc(F)cc1	inactive
COc1cc2c(cc1OC)C(=O)NCC(C)(C)O2	inactive
CCCCc1ccc(S(=O)(=O)NC(=O)C2(C)CCN2C(=O)c2c(C)noc2C)cc1 (stereo not given)	inactive
Cc1cc(OC(C)C(=O)Nc2ccc(S(=O)(=O)Nc3onc(C)c3C)cc2)cc(C)c1Cl (stereo not given)	inactive
COc1cc(/C=N/Nc2ccc(C)cc2)cc(Br)c1O	inactive
CC(C)[C@H](NC(=O)N1CCn2c1nc1ccccc12)C(=O)NC1CC1	inactive
COc1cccc(NC(=O)NCc2ccc(F)cc2)c1	inactive
CN(C)CCNC(=O)Nc1cccc(Cl)c1Cl	inactive
CC(C)CN(C(=O)CSc1ncnc2sccc12)C1CCS(=O)(=O)C1 (stereo not given)	inactive
C[n+]1ccc(C(=O)NCc2ccccc2)cc1	inactive
COc1cc2ccccc2cc1C(=O)Nc1ccc(S(=O)(=O)Nc2cc(C)on2)cc1	inactive
CCCS(=O)(=O)NC(=O)C1(C)CCCN(C(=O)c2cccs2)C1 (stereo not given)	inactive
CCCCSc1[nH]c(=O)c(C(=O)OCC)cc1C#N	inactive

Compound	Potency
CCOC(=O)c1sc2nc(SC)nc(-c3ccccc3)c2c1N	inactive
COc1ccc(Cn2ccnc2SCC(=O)NCc2ccco2)cc1	inactive
O=C(CSc1ccsc1[N+](=O)[O-])N1CCCCC1	inactive
COc1ccc(CNC2CCCCC2)cc1	inactive
O=c1[nH]c2ccccc2n1C1CCN(CCOc2ccccc2)CC1	4.11 µM (active)
CS(=O)(=O)N(CC(=O)NCc1ccco1)c1ccc2c(c1)OCO2	inactive
O=C(N[C@H]1C/C=C\C(c2ccc(F)cc2)N(Cc2ccccc2)C(=O)C1)OCC1c2ccccc2-c2ccccc21 (stereo not given in full)	20.6 µM (active)
NC(=O)CC(NC(=O)Cc1cccc2ccccc12)c1ccc(NCc2cc(F)ccc2F)c([N+](=O)[O-])c1 (stereo not given)	29.1 µM (active)
CN(C)S(=O)(=O)c1ccc(NC(=O)COC(=O)Cn2[nH]c(=O)c3ccccc3c2=O)cc1	inactive
CCn1c2ccccc2c2nnc(N3CCN(c4cc(C)ccc4C)CC3)nc21	inactive
CCCCCNC(=O)C(c1ccc(OC)cc1)n1c(=O)c(-c2ccccc2)nc2ccccc21 (stereo not given)	20.6 µM (active)
CCN1CCN(c2nc(Nc3cc(OC)ccc3OC)nc(Nc3cc(OC)ccc3OC)n2)CC1	23.1 µM (active)
O=C1/C(=C/c2cccs2)SC(=S)N1C1CCS(=O)(=O)C1 (stereo not given)	18.4 µM (active)
Cc1ccc(-n2cc3ccc([N+](=O)[O-])cc3n2)cc1	16.4 µM (active)
Oc1cc2c(cc1O)CN(C(=S)NCCc1ccc(Cl)cc1)CCC2	8.91 µM (active)
CCN1CCN(C(=O)CCN2C(=O)c3ccccc3C2=O)CC1	inactive
O=C(CN1CCOc2ccccc21)N1CCC(Cc2ccccc2)CC1	11.6 µM (active)
O=C(CC1CCCCC1)NCc1ccco1	inactive
CCc1ccc(CN2C(=O)c3ccccc3C2C(=O)NCC2CCCO2)cc1 (stereo not given)	inactive
COc1ccc(N2CCN(C(C)=C3C(=O)c4ccccc4C3=O)CC2)cc1	inactive
O=C(COCc1cc(-c2ccc3c(c2)OCO3)on1)N1CCN(c2cccc(Cl)c2)CC1	inactive
